Shown are actives, neighbours in structure and some others; about 6.5% of the full set was active somewhere.
PMK inhibit: S. pneumoniae PMK inhibitors, primary screen, biochemical, mevalonate pathway, pilot trial included; actives 0.49% (n = 65,000); AID 539, 2006; inhibition, % at 10 µM; purified PMK, PK/LDH-coupled NADH absorbance 340 nm;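 active means top-ranked compounds by inhibition in the single 10 µM screen, taking a fixed number of the strongest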;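 further: 0% = full reaction with DMSO carrier and 100% = background rate without enzyme reaction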
NADH coupling: inhibitors of PK/LDH coupling enzymes, profiling panel, artefact control, biochemical, MLSMR library; coupled PK/LDH NADH assays, four targets; IC50, µM (top dose mostly 10 µM), for the others: at the highest dose inhibition; actives 0.02% (n = 65,000); AID 774, 2007;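 active means single-dose screening hits from any of four coupled enzyme assays that gave an IC50 when retested across doses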;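 further: the DPM-DC format reads NADH fluorescence rather than 340 nm absorbance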
Autofluor 339: intrinsic fluorescence of library compounds, ex339/em460 – biochemical, MLSMR library, data from DPM-DC assay, artefact control, profiling panel | compound autofluorescence, ex339/em460 nm, NADH buffer; hits give high values; 1 = no-compound wells, NADH background | fluorescence fold increase at 10 µM | actives 5.5% (n = 65,000);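 active means at 10 µM, mean starting fluorescence two-fold or more over control wells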;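 further: signal is the first read of a kinetic run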
Spn MK inh: S. pneumoniae MK inhibitors, primary screen, biochemical, PK/LDH-coupled NADH absorbance | purified MK, PK/LDH-coupled NADH absorbance 340 nm | inhibition, % at 10 µM | actives 0.48% (n = 65,000);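 active means ranked among the strongest by inhibition in the single 10 µM screen, a fixed top-ranked set picked for dose follow-up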
Spn DPM-DC inh: S. pneumoniae DPM-DC inhibitors, primary screen, biochemical, PK/LDH-coupled NADH fluorescence | purified DPM-DC | calls only at 10 µM | actives 0.49% (n = 65,000);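 active means the 320 compounds with the highest percent inhibition in the single-dose primary screen, excluding strongly autofluorescent ones, cut at about 32% in these data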;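 further: kinetic rate of NADH fluorescence loss reporting ADP formed by the decarboxylase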
Abs 340nm: compound light absorbance at 340 nm, profiling panel, artefact control, biochemical, MLSMR library, data from PS, PMK, MK assays. fold change at 10 µM. AID 708, 2007. 65,000 tested, under 10 active. compound absorbance at 340 nm, fold over control;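 active means at 10 µM dose, initial 340 nm absorbance at least 2 fold that of control wells; inactive means change under 2 fold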;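 further: initial absorbance extrapolated from kinetic A340 decline of NADH oxidation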
Starred values were filed as active, the others as inactive; i = inactive; . = no result shown; + = active, no number.

SMILES | PMK inhibit | NADH coupling | Autofluor 339 | Spn MK inh | Spn DPM-DC inh | Abs 340nm
COc1ccc(-n2nc(C(=O)N3CCC(C#N)CC3)c3c4ccccc4n(C)c3c2=O)cc1 | 4 | 7% | 0.94 | 3 | i | 1.1
CSc1ccccc1NC(=O)COc1ccc(S(=O)(=O)N2CCCC2)cc1 | 3 | 1% | 1.1 | 1 | i | 1
CCCCn1c(=O)[nH]c(=O)c2c1nc(COC(=O)c1c(C)noc1C)n2CCC | 6 | 5% | 1.2 | 9 | i | 1.2
O=C(NCCCO)c1ccc2[nH]c3ccccc3c2c1 | 10 | 11% | 2.7* | 2 | i | 1
Cc1cc(=O)oc2cc(OCc3ccc(S(=O)(=O)N4CCOCC4)cc3)ccc12 | 0 | 1% | 2.1* | 2 | . | 1.1
COCC(=O)Nc1nc2n(n1)C(c1ccccc1)CC(c1ccc(OC)cc1)N2 (stereo not given) | 3 | 8% | 2.7* | 8 | i | 1.1
CCOc1cc2c(C)cc(=O)oc2cc1Cl | 14 | 8% | 1.8 | 3 | i | 1
Cc1nc2nc(-c3cccs3)cn2nc1C | 13 | 12% | 3.7* | 11 | . | 1
CN(C)C(CNC(=O)c1cccnc1Sc1ccccc1)c1ccco1 (stereo not given) | 15 | 5% | 1.2 | 1 | i | 0.99
C=CCn1c(O)c(CN2CCOCC2)c(C)c(C#N)c1=O | 6 | 5% | 1.4 | 8 | i | 1.1
Cc1cccc(C(=O)Nc2ccccc2C(=O)OCc2c(C)noc2C)c1 | 20 | 21% | 1.3 | 42* | i | 1
O=C(NCc1ccco1)c1cc2nc(-c3cccs3)cc(C(F)(F)F)n2n1 | 11 | 15% | 2.1* | 18 | . | 1.1
O=C(Nc1cn(-c2ccccc2)nc1-c1cccs1)c1ccco1 | 7 | 2% | 1.1 | 0 | i | 1.1
O=C(Nc1ccc2oc(-c3ccccc3F)nc2c1)c1ccc2c(c1)OCCO2 | 15 | 13% | 3.2* | 3 | i | 1
O=c1c2ccccc2cnn1-c1nc2ccccc2s1 | 13 | 3% | 3* | 0 | . | 0.99
CCOc1ccccc1N(C(=O)c1snc(C(N)=O)c1N)C(C(=O)NC1CCCC1)c1ccco1 (stereo not given) | . | 14% | 2.4* | 5 | i | 1.1
CCOC(=O)N1CCC(Nc2ncnc3c2cnn3-c2ccc(Cl)cc2)CC1 | 0 | 1% | 1.1 | 4 | i | 1
CC(=O)Nc1ccc2nc(-c3cccs3)[nH]c2c1 | 8 | 5% | 2.3* | 2 | . | 1.1
COc1cc(OC)c(-c2nnc(-c3ccc(OC)c(OC)c3OC)o2)cc1OC | 19 | 13% | 2.1* | 7 | . | 1.2
COc1ccc(C)cc1NC(=O)c1cc2c(C)nc3ccccc3c2o1 | 6 | 7% | 5* | 8 | . | 1.1
Cc1csc(=Nc2ccc(S(=O)(=O)N3CCOCC3)cc2)n1Cc1ccco1 | 10 | 4% | 1.1 | 2 | i | 1.1
O=C(COC(=O)C1c2ccccc2Oc2ccccc21)Nc1ccc2c(c1)OCO2 | 13 | 4% | 1.1 | 0 | i | 1
COc1ccccc1N1CCN(CC(=O)c2ccc3ccn(C(C)=O)c3c2)CC1 | 0 | 2% | 1.3 | 3 | i | 1.1
CC(=O)Nc1c(-c2ccc(F)cc2)nc2ccccn12 | 1 | 1% | 1.7 | 4 | . | 1
CCOC(=O)Nc1cc(=O)c2ccccc2o1 | 0 | 3% | 1.6 | 2 | i | 1
SMILES | PMK inhibit | NADH coupling | Autofluor 339 | Spn MK inh | Spn DPM-DC inh | Abs 340nm
CCOc1ccc(Nc2cc(C)nc(N3CCOCC3)n2)cc1 | 10 | 7% | 1 | 9 | i | 0.99
CC1CCCN(c2ncnc3c2cnn3-c2ccccc2)C1 (stereo not given) | 10 | 6% | 0.92 | 4 | i | 1
COc1cc2c(C#N)c(N3CCOCC3)nc(N)c2c(N)n1 | 13 | 2% | 3.4* | 0 | . | 1
CCOC(=O)C1=C(C)NC2=C(C(=O)C(C(=O)OCC)C(c3ccco3)C2)C1c1ccccn1 (stereo not given) | 8 | 7% | 3.6* | 6 | . | 1.1
C=CCn1c2ccccc2c2nnc(SCc3ccc4nonc4c3)nc21 | 0 | 3% | 1.1 | 3 | i | 1.1
CCOC(=O)C1CCN(C(=O)CN(c2ccc(OC)c(OC)c2)S(=O)(=O)c2ccccc2)CC1 | 2 | 27% | 1.1 | 71* | i | 1
COc1cc2nc(C3CCC3)n(NC(=O)C3CCCC(OC)C3)c(=O)c2cc1OC (stereo not given) | + | 4% | 1 | 9 | i | 0.97
Cc1cc2ncn(C3CC(=O)N(Cc4ccccc4)C3=O)c2cc1C (stereo not given) | 0 | 2% | 1.1 | 5 | i | 1
O=C(O)c1ccccc1NCc1ccncc1 | 2 | 8% | 2* | 12 | i | 1
Cc1cccn2c(=O)c3cc(C(=O)NCc4ccco4)c(=N)n(CCc4ccccc4)c3nc12 | 23 | 14% | 3.8* | 5 | . | 1
COc1cccc(-c2cc3nc(-c4ccccc4)cc(N4CCC5(CC4)OCCO5)n3n2)c1 | 13 | 8% | 2.1* | 2 | . | 1
Cc1cn(S(=O)(=O)c2ccc(Br)c3ccccc23)cn1 | 2 | 1% | 1 | 0 | i | 1
CCS(=O)(=O)NCCc1csc(C)n1 | 8 | 28% | 1.1 | 77* | i | 1
CCN(CC)CCCN1C(=O)c2oc3ccccc3c(=O)c2C1c1cc(OC)ccc1OC (stereo not given) | 15 | 15% | 1.9 | 3 | i | 1.1
COc1ccc(OCCn2c(=N)n(CCO)c3ccccc32)cc1 | 3 | 4% | 1.1 | 4 | i | 1
COC(=O)C1C(=O)c2c([nH]c(C(=O)OCC3CCCO3)c2C)CC1C (stereo not given) | 1 | 2% | 1.1 | 6 | i | 1
